A word on the inhibition: it is the drop in the measured response relative to a control, in per cent.

Values without a mark were called inactive. For part of these data: Entries with a potency or affinity are not part of this list. Active and inactive are the calls of the source. Unless noted, the rule behind the calls is not given here.

Drawing on PubChem BioAssay, this text covers growth inhibition, inhibition and outcome for 18 compounds.

A short description of assay [1]: antimalarial activity against Dd2 strain (AID 2302;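 active = growth inhibition above 50% at the single 2 µM test dose, taken to imply half-maximal potency below 2 µM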;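 note: 0% = DMSO untreated growth and 100% = chloroquine plus artemisinin killed control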). Conditions: P. falciparum Dd2 in RBCs, LDH growth readout, 72 h; at 2 µM; active compounds read high.
Assay [2] can be described thus: human hepatoma cell viability loss – ATP luminescence, cytotoxicity control for P. falciparum antimalarial project, primary screen (AID 2303;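 active = inhibition above 50%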;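 note: 0% = DMSO wells and 100% = digitonin-killed cells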). Conditions: HepG2 viability, 24-48 h, at 10 µM, active compounds read high.
Assay [3] addresses L-lactate dehydrogenase (Plasmodium falciparum (isolate CDC / Honduras)) (UniProt Q27743). Briefly: PfLDH activity inhibition – cell lysate, 3D7 strain, counter-screen for P. falciparum growth inhibition project (AID 2304).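 Note: 0% = vehicle and 100% = reference inhibitor.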 Conditions: P. falciparum 3D7 crude extract, LDH APAD/NBT absorbance; at 2 µM; active compounds read high. On the technique in general: Counterscreens check selectivity or assay interference.

Assay [4] can be described thus: inhibition of 3D7 malaria parasite growth – strain 3D7 (AID 2306).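 Note: 0% = DMSO wells and 100% = chloroquine plus artemisinin control wells.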 The note with it: P. falciparum 3D7 erythrocytic growth, LDH absorbance, 72 h; at 2 µM; active compounds read high.
Assay [5] deals with Calcium-dependent protein kinase 1 (Plasmodium falciparum (isolate 3D7)) (UniProt P62344). Briefly: PfCDPK1 kinase inhibitors, biochemical, TCAMS library (AID 1159585; cut-off not given, nearly all actives have IC50 up to about 0.98 µM;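 note: inhibitors leave more ATP so luminescence rises with inhibition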). Conditions: recombinant PfCDPK1, Kinase-Glo ATP depletion luminescence.
Calcium-dependent protein kinase 1 (Plasmodium falciparum (isolate 3D7)), sequence (P62344 whole entry, looked up): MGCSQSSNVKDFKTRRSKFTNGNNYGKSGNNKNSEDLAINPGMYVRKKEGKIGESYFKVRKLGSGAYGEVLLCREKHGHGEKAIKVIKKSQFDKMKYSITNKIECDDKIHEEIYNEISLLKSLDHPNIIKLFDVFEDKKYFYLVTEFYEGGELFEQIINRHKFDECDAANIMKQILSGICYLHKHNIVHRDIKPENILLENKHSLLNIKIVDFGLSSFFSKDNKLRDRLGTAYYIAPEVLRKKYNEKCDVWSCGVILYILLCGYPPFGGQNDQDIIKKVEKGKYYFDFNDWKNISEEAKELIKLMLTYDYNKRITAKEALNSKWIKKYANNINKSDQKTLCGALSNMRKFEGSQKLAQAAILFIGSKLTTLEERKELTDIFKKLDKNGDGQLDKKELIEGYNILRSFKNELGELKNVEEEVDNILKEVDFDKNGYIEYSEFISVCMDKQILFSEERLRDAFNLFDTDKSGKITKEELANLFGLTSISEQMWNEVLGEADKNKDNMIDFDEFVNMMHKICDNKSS
Assay [6] addresses Plasmodium falciparum protein kinase 6 (PK6, PF3D7_1337100) (UniProt Q8IDW1). Briefly: PfPK6 kinase inhibitors, biochemical, TCAMS library (AID 1159586). The note with it: recombinant PfPK6, Kinase-Glo ATP depletion luminescence.
For assay [7], the target named is Protein kinase 7 (PK7), Plasmodium falciparum 3D7 (PF3D7_0213400) (UniProt Q7YTF7). Briefly: inhibition of Plasmodium PK7 catalytic activity – biochemical, TCAMS antimalarial set, Kinase-Glo luminescence (AID 1159587). Conditions: recombinant PfPK7, Kinase-Glo ATP depletion luminescence. A general note: Kinase-Glo reads ATP consumption through a luciferase reaction.
Protein kinase 7 (PK7), Plasmodium falciparum 3D7 (PF3D7_0213400), sequence (Q7YTF7 1-343): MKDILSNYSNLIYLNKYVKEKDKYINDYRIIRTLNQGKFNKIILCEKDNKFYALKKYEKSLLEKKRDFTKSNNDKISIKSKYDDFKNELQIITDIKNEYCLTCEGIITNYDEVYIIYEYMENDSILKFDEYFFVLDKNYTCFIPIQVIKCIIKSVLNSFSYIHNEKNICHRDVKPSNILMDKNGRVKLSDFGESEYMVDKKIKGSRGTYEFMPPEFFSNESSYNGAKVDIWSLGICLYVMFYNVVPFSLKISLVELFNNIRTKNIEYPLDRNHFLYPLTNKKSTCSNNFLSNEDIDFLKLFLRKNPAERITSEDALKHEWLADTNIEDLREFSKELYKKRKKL

Assay [8] deals with Calcium-dependent protein kinase 4 (Plasmodium falciparum (isolate 3D7)) (UniProt Q8IBS5). Briefly: PfCDPK4 kinase inhibitors, biochemical, TCAMS library (AID 1159588; cut-off not given, nearly all actives have IC50 up to about 0.91 µM). Conditions: recombinant PfCDPK4, Kinase-Glo ATP depletion luminescence.
Calcium-dependent protein kinase 4 (Plasmodium falciparum (isolate 3D7)), sequence (Q8IBS5 whole entry, looked up): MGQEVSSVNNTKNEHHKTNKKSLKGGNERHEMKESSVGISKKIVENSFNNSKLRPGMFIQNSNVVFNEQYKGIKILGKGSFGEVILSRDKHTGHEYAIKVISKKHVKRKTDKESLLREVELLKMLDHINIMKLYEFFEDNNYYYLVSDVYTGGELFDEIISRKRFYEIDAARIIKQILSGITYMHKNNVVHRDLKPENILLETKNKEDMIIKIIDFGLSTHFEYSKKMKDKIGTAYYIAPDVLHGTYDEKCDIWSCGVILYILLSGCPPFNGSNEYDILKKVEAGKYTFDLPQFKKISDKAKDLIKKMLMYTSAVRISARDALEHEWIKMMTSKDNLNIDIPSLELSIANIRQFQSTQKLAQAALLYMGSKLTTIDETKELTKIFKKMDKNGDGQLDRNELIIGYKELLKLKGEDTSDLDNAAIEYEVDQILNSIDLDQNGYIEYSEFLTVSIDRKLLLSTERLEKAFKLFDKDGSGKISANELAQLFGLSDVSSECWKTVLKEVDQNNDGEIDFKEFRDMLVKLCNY

L-lactate dehydrogenase (Plasmodium falciparum (isolate CDC / Honduras)), sequence (Q27743 whole entry, looked up): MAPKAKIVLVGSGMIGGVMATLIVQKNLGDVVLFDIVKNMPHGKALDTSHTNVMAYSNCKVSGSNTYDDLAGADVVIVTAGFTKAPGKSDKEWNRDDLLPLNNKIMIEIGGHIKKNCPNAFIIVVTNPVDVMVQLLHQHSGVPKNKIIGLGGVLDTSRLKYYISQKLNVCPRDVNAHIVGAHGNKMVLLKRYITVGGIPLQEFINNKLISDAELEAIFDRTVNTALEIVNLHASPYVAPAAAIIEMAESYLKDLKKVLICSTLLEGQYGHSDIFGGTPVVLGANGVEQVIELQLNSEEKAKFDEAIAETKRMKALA
Plasmodium falciparum protein kinase 6 (PK6, PF3D7_1337100), sequence (Q8IDW1 1-305): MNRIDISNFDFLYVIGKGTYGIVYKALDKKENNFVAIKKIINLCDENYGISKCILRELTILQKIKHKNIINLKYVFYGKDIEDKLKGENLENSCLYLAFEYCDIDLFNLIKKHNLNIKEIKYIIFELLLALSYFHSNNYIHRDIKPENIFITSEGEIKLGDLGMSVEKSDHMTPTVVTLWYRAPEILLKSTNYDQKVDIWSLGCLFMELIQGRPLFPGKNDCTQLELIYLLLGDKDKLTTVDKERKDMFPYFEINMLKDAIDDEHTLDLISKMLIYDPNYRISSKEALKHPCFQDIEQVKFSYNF

As to `CCN(CC)CCN(Cc1ccc(-c2ccc(C(F)(F)F)cc2)cc1)C(=O)Cn1cc(Cc2cnn(C)c2)c(=O)n2nc(-c3ccccc3)cc12`, the growth inhibition in assay [1] is 74% (active); in assay [4], 100% (active). In addition, the inhibition was 18% in assay [2] and -2% in assay [3]. Besides, the outcome in assay [5], in assay [6], in assay [7] and in assay [8] was inactive.
As to `CC(C)N1CCN(C(=O)c2ccc(CNCCCN3CCN(c4ccccc4C(F)(F)F)CC3)s2)CC1`, the growth inhibition in assay [1] is 42%; in assay [4], 98% (active). Besides, the inhibition was 32% in assay [2] and -7% in assay [3]. Moreover, the result in assay [5], in assay [6], in assay [7] and in assay [8] was inactive.
In the case of `CCOc1ccc(C=CC(=O)Nc2ccc3nc(N4CCN(C)CC4)cc(C)c3c2)cc1OC`, the growth inhibition is 70% (active) in assay [1] and 102% (active) in assay [4]. Moreover, the inhibition in assay [2] is -2%; in assay [3], -10%. The outcome in assay [5], in assay [6], in assay [7] and in assay [8] was inactive.
As for `CC(C)c1ccc(-c2noc(SCC(=O)N3CCCCC3C)n2)cc1` (centres undefined), the growth inhibition in assay [1] and in assay [4] was 92% (active) throughout. For the same compound, the inhibition in assay [2] was 21%; in assay [3], 2%. The outcome in assay [5], in assay [6], in assay [7] and in assay [8] was inactive.
Regarding `OC1CCCN(Cc2cccc(-c3ccc(-c4nc5ccccc5[nH]4)cc3)c2)C1` (centres undefined), the growth inhibition was 16% in assay [1] and 85% (active) in assay [4]. Moreover, the inhibition in assay [2] was 25%; in assay [3], -2%. Further, the result in assay [5], in assay [6], in assay [7] and in assay [8] was inactive.
Turning to `COc1ccc(-c2ccc(NC(=O)c3ccc(Cl)cc3)cc2)cc1CN1CCN(C)CC1`, the growth inhibition in assay [1] is 23%; in assay [4], 86% (active). Moreover, the inhibition in assay [2] is 36%; in assay [3], 7%. Besides, the result in assay [5], in assay [6], in assay [7] and in assay [8] was inactive.
On to `N=c1n(Cc2ccc(Cl)cc2)c2ccccc2n1CC(O)c1ccc(Cl)c(Cl)c1` (centres undefined), for which the growth inhibition in assay [1] is 99% (active); in assay [4], 98% (active). Moreover, the results for the inhibition in assay [2] and in assay [3] were 58% (active) and 4%, respectively. The outcome in assay [5], in assay [6], in assay [7] and in assay [8] was inactive.
Turning to `O=C(Nc1cccc(CN2CCCN(Cc3ccsc3)CC2)c1)c1cc2ccccc2s1`, the figures for the growth inhibition in assay [1] and in assay [4] were 29% and 96% (active), respectively. Moreover, the inhibition is 25% in assay [2] and 5% in assay [3]. The result in assay [5], in assay [6], in assay [7] and in assay [8] was inactive.
For `COc1ccc(CC(=O)NC2CCN(c3ccnc4cc(Cl)ccc34)C2)cc1` (centres undefined), the growth inhibition was 88% (active) in assay [1] and 101% (active) in assay [4]. For the same compound, the inhibition in assay [2] is -1%; in assay [3], -8%. The result in assay [5], in assay [6], in assay [7] and in assay [8] was inactive.
In the case of `CN(C)Cc1c(O)ccc2[nH]c(-c3ccc(OC(F)(F)F)cc3)nc12`, the growth inhibition in assay [1] was 97% (active); in assay [4] it was 101% (active). The figures for the inhibition in assay [2] and in assay [3] were 24% and -3%, respectively. Besides, the outcome in assay [5], in assay [6], in assay [7] and in assay [8] was inactive.
Take `Cc1cccc2[nH]c(-c3cccc(-c4ccc(NC(=O)NC(C)C)cc4)c3)nc12`: the values for the growth inhibition in assay [1] and in assay [4] were 44% and 98% (active), respectively. Besides, the values for the inhibition in assay [2] and in assay [3] were 30% and -2%, respectively. Besides, the outcome in assay [5], in assay [6], in assay [7] and in assay [8] was inactive.
In the case of `CCN(CC)CCN1C(=O)c2oc3ccc(Cl)cc3c(=O)c2C1c1ccc(SC)cc1` (centres undefined), the growth inhibition in assay [1] is 6%; in assay [4], 98% (active). Besides, the inhibition in assay [2] is -5%; in assay [3] it was -6%. In addition, the outcome in assay [5], in assay [6], in assay [7] and in assay [8] was inactive.
As to `O=C(Nc1ccc(-c2nc3ccccc3[nH]2)cc1)C1CCCN(CC2CC2)C1` (centres undefined), the growth inhibition in assay [1] is 8%; in assay [4], 89% (active). Besides, the inhibition in assay [2] was 6%; in assay [3] it was 0%. Besides, the outcome in assay [5], in assay [6], in assay [7] and in assay [8] was inactive.
`CCOc1cc(Br)c(C(C)NC(=O)c2ccccc2)cc1OCC` (centres undefined): the growth inhibition in assay [1] was 10%; in assay [4] it was 92% (active). For the same compound, the inhibition in assay [2] is -2%; in assay [3], 5%. Besides, the outcome in assay [5], in assay [6], in assay [7] and in assay [8] was inactive.
Consider `Cc1ccc(NC(=O)c2ccc(CN3CCCN(CCC(C)C)CC3)cc2)cc1C`, for which the growth inhibition is 17% in assay [1] and 92% (active) in assay [4]. For the same compound, the values for the inhibition in assay [2] and in assay [3] were 25% and 3%, respectively. The result in assay [5], in assay [6], in assay [7] and in assay [8] was inactive.
Turning to `CN1CCN(Cc2nc(-c3ccc4c(Nc5ccc(F)c(O)c5)ccnc4c3)cs2)CC1`, the growth inhibition in assay [1] and in assay [4] was 100% (active) throughout. The inhibition is 0% in assay [2] and 7% in assay [3]. Besides, the result in assay [5], in assay [6], in assay [7] and in assay [8] was inactive.
Take `O=C(c1cccc(-c2cccc(-c3nc4ccc(C(F)(F)F)cc4[nH]3)c2)c1)N1CCCCC1CN1CCC(O)C1` (centres undefined): the growth inhibition in assay [1] is 101% (active); in assay [4] it was 91% (active). Further, the inhibition in assay [2] was 51% (active); in assay [3], 0%. Further, the outcome in assay [5], in assay [6], in assay [7] and in assay [8] was inactive.
With `COCCOc1ccc(Nc2nccc(-c3c(-c4cccc(NC(=O)c5c(F)cccc5F)c4)nn4ccccc34)n2)cc1F`, the growth inhibition in assay [1] was 60% (active); in assay [4], 90% (active). In addition, the inhibition in assay [2] was 62% (active); in assay [3], 1%. Also, the result in assay [5], in assay [6], in assay [7] and in assay [8] was inactive.
